PLK1 PBD block: blocks phosphopeptide binding to human PLK1 polo-box domain; P53350; Plk1 PBD binding of FITC phosphopeptide, fluorescence polarization; Potency, µM, for the others: max response, negative = inhibition, hits mostly inhibitors; hit rate 2.8% among 360,000; further: potency means the concentration at half of the fitted maximal effect; series mostly up to about 57 µM; nearly all actives have a fitted effect of over 65% in size
Sfp PPTase inh: inhibitors of Bacillus subtilis Sfp phosphopantetheinyl transferase; Potency, µM, without a hit: largest response in the series, negative = inhibition, hits mostly inhibitors; AID 1490; Biochemical Sfp PPTase activity, qHTS; hit rate 3.5% among 310,000; Q9F4F7;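 further: the enzyme is Sfp with the accession as filed and its product quenches rhodamine fluorescence; potency means the concentration at half of the fitted maximal effect; 0% = enzyme reaction without inhibitor and -100% = no enzyme wells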
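Step 1, compound plus 15 nM Sfp-PPTase, 15 min, room temperature. Step 2, add rhodamine-CoA (5 uM) and BHQ-2-YbbR (12.5 uM). Step 3, read 525/598 nm fluorescence at 0 and 30 min.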
G9a inh: blocks human histone lysine methyltransferase G9a; G9a H3K9 monomethylation, AlphaScreen, 2 h; Potency, µM (titrated, usually from 102 µM), for inactives: top-dose activity, negative = inhibition, most hits filed as inhibitors; hit rate 8.8% among 350,000; AID 504332; further: potency means the concentration at half of the fitted maximal effect; nearly all actives have a fitted effect of over 75% in size
Target sequence (Q96KQ7 913-1193 limits assumed): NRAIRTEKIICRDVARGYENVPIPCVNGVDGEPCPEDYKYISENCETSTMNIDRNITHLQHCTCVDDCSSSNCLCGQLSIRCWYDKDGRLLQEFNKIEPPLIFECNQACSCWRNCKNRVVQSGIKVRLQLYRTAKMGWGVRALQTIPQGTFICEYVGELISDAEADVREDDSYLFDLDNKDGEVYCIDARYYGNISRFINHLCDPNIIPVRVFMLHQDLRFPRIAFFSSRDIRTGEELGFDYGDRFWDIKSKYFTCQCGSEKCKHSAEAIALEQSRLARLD
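Methyltransferase reactions run at room temperature for 2 h (20 nM enzyme, 500 nM biotin-H3K9 peptide, 20 uM SAM) after a 15 min compound preincubation; product detected by AlphaScreen beads and anti-H3K9me1 antibody.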
VDR inhibitor: inhibitors of human vitamin D receptor. Potency, µM, without a hit: max response, negative = inhibition, usual class: inhibitors. VDR-SRC2-3 peptide fluorescence polarization, 2 h. AID 504847. hit rate 0.93% among 400,000; further: potency means the concentration at half of the fitted maximal effect
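Two reagent solutions held at 4 deg C in the dark were dispensed, compounds pinned at 23 nl, and the mixture incubated 2 h at room temperature. Read-out: fluorescence polarization of VDR–SRC2-3 peptide binding.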
MmCpn inh: M. maripaludis TRiC chaperonin inhibition | purified Mm-Cpn ATPase, ADP Transcreener TR-FRET | Potency, µM (doses to about 76.9 µM), without a hit: at the highest dose activity, negative = inhibition, usual class: inhibitors | hit rate 0.031% among 330,000 | AID 504842; further: potency means the concentration at half of the fitted maximal effect; nearly all actives have a fitted effect of over 80% in size
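Eu-cryptate anti-ADP/ADP-d2 competition gives a ratio inversely related to ADP. Enzyme at 25 nM was pre-exposed to compound for 10 min, then given 10 uM ATP for 30 min, 37°C throughout.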
CCT chaperon mod: modulators of cytosolic chaperonin (CCT/TRiC) activity; activity change, % (no concentration beside the values), hits read low; AID 651819; purified chaperonin ATPase assay, HTRF ADP detection, 30 min; hit rate 0.3% among 360,000; in the data active means activity change below about -30%
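Nucleotide hydrolysis assay: TRiC at 20–40 nM final (set by batch activity) with 10 uM ATP, 30 min at 37 °C, in presence of 76 uM compound. Detection by competitive ADP HTRF, 30 min ambient.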
Active calls of the source: *; u = inconclusive; x = no result given; [ ] = remark or other dose. This is a sample that favours compounds with a hit; in the whole collection about 10% have one here. Unless noted, the call rests on the fitted dose curve; in most records, active means well fitted curve in the direction sought with a large enough effect; inconclusive means small, poorly fitted or top-dose-only effect, or another doubt; inactive means no such curve, though single readings can be large; an effect the other way counts as inactive or inconclusive. Unless noted, on the % scale 0 is the no-effect control and ±100 the full control effect.

SMILES	PLK1 PBD block	Sfp PPTase inh	G9a inh	VDR inhibitor	MmCpn inh	CCT chaperon mod
C=Cc1ccc(Cn2c(C(=O)O)c(CNCc3cc(OC)ccc3OC)c3ccc(C)cc32)cc1	x	x	u	6%	x	x
COc1ccc(OC)c(CCNC(=O)CCc2cn(C)c3ccccc23)c1	-7%	5%	71µM*	-14%	-2%	-2
CCOC(=O)c1ccc(CN(Cc2ccc(F)cc2)S(=O)(=O)c2ccc(F)c(C(=O)Nc3ccc(Cl)cc3F)c2)cc1	x	x	-5%[59 µM]	4%	x	x
COc1cc(C2c3c(oc4ccccc4c3=O)C(=O)N2Cc2ccc(C)cc2)ccc1O (configuration not stated)	x	x	4%[59 µM]	-1%	x	x
COc1ccc(CN(C(=O)c2ccccc2F)C2CCS(=O)(=O)C2)cc1 (configuration not stated)	x	x	-5%[59 µM]	2%	x	x
COCCCNc1ncnc2c1nnn2C	x	x	0%[59 µM]	3%	x	x
CC(C)c1nn2c(=O)cc(COC(=O)CNC(=O)c3ccccc3)nc2s1	x	x	28%[59 µM]	-8%	x	x
Cc1nc2cc(C(=O)OCC(=O)Nc3cccc(Cl)c3)ccc2n1-c1ccccc1	-9%	11%	50µM*	-21%	-1%	0
Cc1ccccc1-c1nc(C#N)c(N2CCCCC2)o1	-6%	-9%	35µM*	-17%	2%	-6
Cc1ccc2cccc(SCC(=O)NCc3ccco3)c2n1	-7%	-6%	-20%	-21%	-3%	-5
Cc1cc(C)cc(-n2ccn(CC(=O)Nc3ccccc3F)c(=O)c2=O)c1	x	x	u	-17%	x	x
CCn1c(SCC(=O)Nc2ccc(N(C)C)cc2)nnc1-c1cccc(C)c1	1%	-5%	7.1µM*	9%	-1%	-1
COCCN=c1scc(-c2ccccc2)n1/N=C/c1c[nH]c2ccccc12	-14%	-12%	13µM*	6%	1%	-1
CO/N=C(/C(=O)N[C@@H]1C(=O)N2C(C(=O)O)=C(CSc3nc(C)c(CC(=O)O)s3)CS[C@H]12)c1csc(N)n1	x	u	u	35µM*	x	x
c1ccc(COc2ccc(-c3sc(Nc4ccccc4)n[n+]3-c3ccccc3)cc2)cc1	x	56µM*	22µM*	x	u	x
CCOc1ccc(N2C(=O)CC(N3CCC(O)(c4ccc(Br)cc4)CC3)C2=O)cc1 (configuration not stated)	1%	-15%	45µM*	5%	2%	-17
Cc1nn(C)c2c1c(C(F)(F)F)cc(=O)n2CC(=O)N1CCCCC1C (configuration not stated)	x	x	10%[59 µM]	10%	x	x
Cc1ccc(SCc2[nH]nc3c2C(c2ccco2)C(C#N)=C(N)O3)cc1 (configuration not stated)	9.5µM*	-10%	u	-91%	0%	-5
CCN1CCN(C(c2cccc(Cl)c2)c2c(O)cc(C)n(CCOC)c2=O)CC1 (configuration not stated)	x	x	u	-15%	x	x
CCOC(=O)c1c(C)c(-c2ccccc2)n(CC(=O)NCCc2ccc(C)cc2)c1C	x	x	-5%[59 µM]	-14%	x	x
Cc1cccn2c(=O)c(C=O)c(Cl)nc12	-12%	-6%	-10%[12.7 µM]	u	1%	-2
Cc1ccc(CNC(=O)CC2Oc3ccc(Cl)cc3NC2=O)cc1 (configuration not stated)	x	x	-28%[59 µM]	-4%	x	x
C=CC1C(N2CCOCC2)C(C)(C)S1(=O)=O (configuration not stated)	9.5µM*	13%	7%	-6%	0%	1
Cc1cccc(NC(=O)c2cnc3sc(N4CCCC4)nn3c2=O)c1C	x	x	10%[59 µM]	6%	x	x
CCOC(=O)C1=C(C)N(C)C(=O)NC1c1cc2c(cc1[N+](=O)[O-])OCO2 (configuration not stated)	0%	50µM*	u	3%	0%	-3
Cc1ccnc(NC(=O)c2ccccc2[N+](=O)[O-])c1	9.5µM*	22µM*	10µM*	6%	0%	0
CCOc1ccccc1NC(=O)CCNS(=O)(=O)c1ccc2c(c1)CCN2C(=O)C1CC1	x	x	8%[59 µM]	4%	x	x
COc1ccc(CNC(=O)c2sc3nc[nH]c(=O)c3c2C)cc1	x	x	23%[59 µM]	18%	x	x
Cc1[nH][nH]c(=O)c1C(c1c(C)[nH][nH]c1=O)c1cn(Cc2ccc(F)cc2)c2ccccc12	u	-15%	8.9µM*	u	-4%	-3

Screening data as filed in PubChem.
